According to the supplement of paper PMC10127200:
Structures can show the parent of a compound that is named as a salt.

Columns and labels:
Assay in all cases: Euclidean distance of Cell Painting phenotypic profile (signed KS, 77 features) to DMSO centroid (dimensionless distance); 5 or 10 uM (library dependent); higher = stronger phenotypic change vs DMSO (phenoactivity)
Conditions in all cases: 48 h
786-O = test system: 786-O
Method in brief: (§1)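 Five cancer lines, together with a healthy fibroblast line, received library compounds for 48 h at a library-dependent 10 or 5 uM and 0.1% DMSO final. Harmony then derived 77 features from confocal 20X images (9 fields/well) of the stained cells, scoring each as a signed Kolmogorov-Smirnov statistic against same-plate vehicle wells. After plate-position correction, correlation weighting and replicate averaging at the top dose, phenoactivity was taken as each profile's Euclidean distance to the median vehicle profile.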

A549 = test system: A549
Method in brief: as §1

DU145 = test system: DU145
Method in brief: as §1

FB = test system: FB
Method in brief: as §1

HEPG2 = test system: HEPG2
Method in brief: as §1

OVCAR4 = test system: OVCAR4
Method in brief: as §1

Row | SMILES | Euclidean distance (786-O) | Euclidean distance (A549) | Euclidean distance (DU145) | Euclidean distance (FB) | Euclidean distance (HEPG2) | Euclidean distance (OVCAR4)
1 | CC[C@H](C)C[C@H](C)CCCCCCCCC(=O)N[C@H]1C[C@@H](O)[C@@H](NCCN)NC(=O)[C@@H]2[C@@H](O)CCN2C(=O)[C@H]([C@H](O)CCN)NC(=O)[C@H]([C@H](O)[C@@H](O)c2ccc(O)cc2)NC(=O)[C@@H]2C[C@@H](O)CN2C(=O)[C@H]([C@@H](C)O)NC1=O [Caspofungin Acetate] | 2.18 | 0.866 | 1.51 | 2.42 | 1.15 | 1.86
2 | O=C(NCCO[N+](=O)[O-])c1cccnc1 [Nicorandil] | 1.26 | 0.857 | 1.26 | 1.09 | 0.784 | 1.38
3 | CC(C)(Oc1ccc(CCNC(=O)c2ccc(Cl)cc2)cc1)C(=O)O [Bezafibrate] | 0.885 | 1.16 | 0.777 | 1.09 | 1.04 | 1.71
4 | CC1CC(OC(=O)C(O)c2ccccc2)CC(C)(C)C1 (stereo not drawn) [Cyclandelate] | 1.19 | 1.12 | 1.02 | 0.843 | 0.782 | 1.02
5 | Nc1ccc(S(N)(=O)=O)cc1 [Sulfanilamide] | 0.866 | 0.563 | 0.913 | 0.819 | 0.645 | 1.21
6 | O=S(=O)(O)CCCCOC[C@H]1O[C@@H]2O[C@H]3[C@H](O)[C@@H](O)[C@@H](O[C@H]4[C@H](O)[C@@H](O)[C@@H](O[C@H]5[C@H](O)[C@@H](O)[C@@H](O[C@H]6[C@H](O)[C@@H](O)[C@@H](O[C@H]7[C@H](O)[C@@H](O)[C@@H](O[C@H]8[C@H](O)[C@@H](O)[C@@H](O[C@H]1[C@H](O)[C@H]2O)O[C@@H]8CO)O[C@@H]7COCCCCS(=O)(=O)O)O[C@@H]6COCCCCS(=O)(=O)O)O[C@@H]5COCCCCS(=O)(=O)O)O[C@@H]4COCCCCS(=O)(=O)O)O[C@@H]3COCCCCS(=O)(=O)O [Captisol (SBE-Œ≤-CD)] | 1.09 | 0.893 | 0.704 | 1.13 | 1.38 | 1.1
7 | COc1cccc(C=NCCN=Cc2cccc(OC)c2[O-])c1[O-].[Cl-].[Mn+3] | 1.28 | 0.596 | 0.577 | 0.887 | 2.11 | 1.14
8 | C[C@@H]1CN(C(=O)c2ccc(NC(=O)c3cc(O[C@H](C)c4c(Cl)ccc(F)c4Cl)c(N)nn3)cc2)C[C@H](C)N1 [Ensartinib (X-396) dihydrochloride] | 5.01 | 4.53 | 3.15 | 4.29 | 3.74 | 3.35
9 | Oc1ccc(C2CNCCc3c2cc(O)c(O)c3Cl)cc1 (stereo not drawn) [Fenoldopam mesylate] | 1.43 | 1.07 | 0.768 | 0.976 | 1.19 | 0.867
10 | C[n+]1ccccc1C=NO [Pralidoxime Iodide] | 1.45 | 0.771 | 0.975 | 0.641 | 0.434 | 0.907
11 | Cn1c(=O)c(F)c(Nc2ccc(I)cc2F)c2c(=O)n(C[C@@H](O)CO)cnc21 | 3.48 | 2.45 | 3.23 | 4.03 | 2.21 | 2.01
12 | C=C[C@]1(C)C[C@@H](OC(=O)CS[C@@H]2C[C@H]3CC[C@@H](C2)N3C)[C@]2(C)[C@H](C)CC[C@]3(CCC(=O)[C@H]32)[C@@H](C)[C@@H]1O [Retapamulin] | 1.44 | 1.81 | 1.32 | 1.51 | 1.51 | 1.59
13 | CO[C@H]1C[C@@H]2CC[C@@H](C)[C@@](O)(O2)C(=O)C(=O)N2CCCC[C@H]2C(=O)O[C@H]([C@H](C)C[C@@H]2CC[C@@H](O)[C@H](OC)C2)CC(=O)[C@H](C)/C=C(\C)[C@@H](O)[C@@H](OC)C(=O)[C@H](C)C[C@H](C)/C=C/C=C/C=C/1C [Rapamycin (Sirolimus)] | 2.74 | 1.97 | 1.21 | 3.07 | 1.86 | 2.1
14 | Cc1cn(-c2cc(NC(=O)c3ccc(C)c(Nc4nccc(-c5cccnc5)n4)c3)cc(C(F)(F)F)c2)cn1 [Nilotinib (AMN-107)] | 2.33 | 3.94 | 3.46 | 2.13 | 1.09 | 1.8
15 | CCCCOc1cc(C(=O)OCCN(CC)CC)ccc1N [Oxybuprocaine HCl] | 1.13 | 0.889 | 1.18 | 0.902 | 0.935 | 1.1
16 | Cc1cc(NS(=O)(=O)c2ccc(N)cc2)no1 [Sulfamethoxazole sodium] | 1.09 | 0.64 | 1.01 | 0.902 | 0.561 | 1.28
17 | CC(C)C[C@@H](C=O)NC(=O)[C@H](CC(C)C)NC(=O)[C@H](CC(C)C)NC(=O)OCc1ccccc1 | 3.8 | 3.23 | 3.14 | 3.41 | 3.64 | 4.07
18 | O=C(O)c1cc(=O)c2c(OCC(O)COc3cccc4oc(C(=O)O)cc(=O)c34)cccc2o1 [Disodium Cromoglycate] | 0.952 | 0.486 | 1.78 | 1.02 | 0.769 | 1.05
19 | CNC(=O)[C@H](Cc1c[nH]c2ccccc12)NC(=O)[C@@H](CC(=O)NO)CC(C)C [Ilomastat (GM6001. Galardin)] | 1.02 | 1.06 | 1.22 | 0.836 | 0.633 | 1.3
20 | COc1ccc2cc3[n+](cc2c1OC)CCc1cc2c(cc1-3)OCO2 [Berberine HCl] | 0.872 | 1.5 | 0.626 | 0.96 | 1.8 | 0.946
21 | CC(N)C12CC3CC(CC(C3)C1)C2 (stereo not drawn) [Rimantadine] | 0.735 | 0.64 | 0.671 | 1.35 | 0.621 | 1.37
22 | NS(=O)(=O)NCCNc1nonc1/C(=N/O)Nc1ccc(F)c(Br)c1 | 1.34 | 1.13 | 1.07 | 1.35 | 0.971 | 0.884

Row | SMILES | Euclidean distance (786-O) | Euclidean distance (A549) | Euclidean distance (DU145) | Euclidean distance (FB) | Euclidean distance (HEPG2) | Euclidean distance (OVCAR4)
23 | COc1cc(Nc2ncc(F)c(Nc3ccc4c(n3)NC(=O)C(C)(C)O4)n2)cc(OC)c1OC [R406 (free base)] | 2.36 | 3.53 | 3.18 | 2.76 | 1.99 | 2.41
24 | CS(=O)(=O)c1ccc(C2=C(c3ccccc3)C(=O)OC2)cc1 [Rofecoxib] | 1.05 | 0.859 | 0.686 | 0.821 | 0.51 | 1.24
25 | FC(F)(F)c1ccc(/C=C/c2nc(COc3ccc(CCCCn4ccnn4)cc3)co2)cc1 [Mubritinib (TAK 165)] | 0.614 | 1.76 | 1.4 | 1.61 | 1.89 | 1.42
26 | CCOC(=O)C1=C[C@]2(CC)CCCN3CCc4c(n1c1ccccc41)[C@@H]32 [Vinpocetine] | 1.12 | 0.68 | 0.699 | 0.994 | 0.98 | 1.81
27 | Cc1cc(N2CCOCC2)ccc1Nc1nc(NC2CCCCC2)c2[nH]cnc2n1 | 1.79 | 2.73 | 1.25 | 1.29 | 1.78 | 1.73
28 | COc1ccc(C(Cl)=C(c2ccc(OC)cc2)c2ccc(OC)cc2)cc1 [Chlorotrianisene] | 1.13 | 1.23 | 0.763 | 1.08 | 1.11 | 1.04
29 | CN1CCN(c2cccc(Nc3nc4c(-c5ccc(S(C)(=O)=O)cc5)cccn4n3)c2)CC1 | 1.38 | 1.14 | 1.07 | 1.26 | 0.565 | 1.25
30 | O=C(NCc1ccc(Oc2ccccc2)cc1)c1nc(-c2cc(Br)c(O)c(Br)c2)no1 | 0.904 | 1.1 | 0.858 | 0.788 | 1.55 | 1.21
31 | CN[C@@H]1[C@@H](O[C@H]2O[C@H](CO)[C@@H](N)[C@H](O)[C@H]2O)OC2C[C@@H](N)[C@@H](O[C@H]3[C@H](O)[C@@H](O)[C@H](N)C[C@@H]3N)OC2[C@@H]1O (stereo partly drawn) [Apramycin Sulfate] | 1.51 | 0.794 | 0.965 | 1.27 | 0.895 | 1.19
32 | CN(C)CCOC(=O)COc1ccc(Cl)cc1 [Meclofenoxate (Centrophenoxine) HCl] | 0.714 | 0.913 | 1.3 | 0.93 | 1.13 | 1.29
33 | O=C(Nc1ccc(S(=O)(=O)Nc2ccccc2Cl)c(Cl)c1)c1ccccn1 | 0.876 | 0.81 | 0.6 | 0.594 | 0.744 | 0.782
34 | CN(NC(=O)CC(=O)NN(C)C(=S)c1ccccc1)C(=S)c1ccccc1 [Elesclomol (STA-4783)] | 5.12 | 5.4 | 4.86 | 6.42 | 1.29 | 6.01
35 | C[C@@H](CN1CC(=O)NC(=O)C1)N1CC(=O)NC(=O)C1 [Dexrazoxane HCl (ICRF-187. ADR-529)] | 1.38 | 1.71 | 1.21 | 1.96 | 1.47 | 1.89
36 | OC[C@@H](O)[C@@H](O)[C@H](O)[C@@H](O)CO [Sorbitol] | 1.36 | 0.586 | 0.79 | 0.737 | 0.791 | 1.21
37 | NNC(=O)c1ccncc1 [Isoniazid] | 1.4 | 1.36 | 0.961 | 1.16 | 0.573 | 0.885
38 | CC1CCc2c(N3CCC(O)CC3)c(F)cc3c(=O)c(C(=O)O)cn1c23 (stereo not drawn) [Nadifloxacin] | 1.05 | 0.818 | 0.896 | 1.14 | 0.855 | 0.748
39 | CC(C)(C)C(O)/C=C/c1ccc2c(c1)OCO2 (stereo not drawn) [Stiripentol] | 0.796 | 0.894 | 1.07 | 0.983 | 0.456 | 0.801
40 | C[C@@H](c1nc(-c2ccc(C#N)cc2)cs1)[C@](O)(Cn1cncn1)c1cc(F)ccc1F [Isavuconazole] | 1 | 1.45 | 1.02 | 0.654 | 1.55 | 1.43
41 | Nc1nc(O)c2ncn(CCC(CO)CO)c2n1 [Penciclovir] | 0.815 | 0.334 | 0.816 | 0.496 | 0.404 | 1.17
42 | CC(C)(C)NCC(O)c1ccc(O)c(CO)c1 (stereo not drawn) [Salbutamol] | 1.03 | 0.738 | 1.09 | 0.676 | 0.894 | 0.709
43 | CCOC(=O)CCC(=O)O[C@H]1[C@H](O[C@@H]2[C@@H](C)[C@H](O[C@H]3C[C@@](C)(OC)[C@@H](O)[C@H](C)O3)[C@@H](C)C(=O)O[C@H](CC)[C@@](C)(O)[C@H](O)[C@@H](C)C(=O)[C@H](C)C[C@@]2(C)O)O[C@H](C)C[C@@H]1N(C)C [Erythromycin Ethylsuccinate] | 1.09 | 0.82 | 1.09 | 1.04 | 0.715 | 1.3
